# Measured values taken from PubChem BioAssay (NCATS).
# Several values for one entry are separate records, joined by “and”; a condition that tells them apart may be missing. Equal values may be shown once. Results filed as inconclusive are left out. Unmarked numbers belong to inactive results. Activity calls are given as the source filed them. Calls follow the shape of the dose curve; as a rule, active = well fitted curve in the direction sought with a large enough effect; inconclusive = small, poorly fitted or top-dose-only effect, or another doubt; inactive = no such curve, though single readings can be large; an effect the other way counts as inactive or inconclusive.
# Assay: qHTS assay to identify small molecule inhibitors of chordoma cells - UCH-1 (AID 1259355); also: nearly all actives have a fitted effect of over 55% in size; also: potency is read from the fitted curve at half-maximal effect
# Conditions: UCH-1 chordoma viability, CellTiter-Glo, 48 h, combination; series mostly up to 46.1 µM; activity, negative = inhibition: at the top concentration
# In short: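 A 48hr growth-inhibition format: each drug tested at 15 concentrations together with added auranofin, camptothecin, doxorubicin, rubitecan and topotecan, with cell viability quantified as CellTiter-Glo luminescence.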
# % is scaled to controls: 0 for no effect and ±100 for the full control effect.
Compound,"activity, negative = inhibition",Potency
CC(C)=C[C@@H]1[C@@H](C(=O)OCc2coc(Cc3ccccc3)c2)C1(C)C,"-25.6% [at 46.1 µM, with auranofin plus four topoisomerase inhibitors]",
Clc1ccc(CSC(Cn2ccnc2)c2ccc(Cl)cc2Cl)cc1 (stereo not drawn),-6.96% [at 20.6 µM],
Cc1ncc2n1-c1ccc(Cl)cc1C(c1ccccc1F)=NC2,-18.6%,
CNC(=O)NC(O)C(Cl)(Cl)Cl (stereo not drawn),-6.39%,
Cc1ccc(N=CN(C)C=Nc2ccc(C)cc2C)c(C)c1,-31.2%,
CCC(=O)O[C@H]1CC[C@H]2[C@@H]3CCC4=CC(=O)CC[C@]4(C)[C@H]3CC[C@]12C,-21.3% [at 20.6 µM],
CC[n+]1c(-c2ccccc2)c2cc(N)ccc2c2ccc(N)cc21,,7.94 µM (active)

# Assay: qHTS assay to identify small molecule inhibitors of chordoma cells - UCH-2 (AID 1259356)
# Conditions: UCH-2 chordoma viability, CellTiter-Glo ATP luminescence, 48 h; series mostly up to 46.1 µM; activity change, negative = inhibition: at the top concentration
row,Compound,"activity change, negative = inhibition"
1,NC(=O)OCCCc1ccccc1,3.66%
2,CN(C)C(=S)SSC(=S)N(C)C,7.42%
3,CCC1(c2cccc(O)c2)CCCCN(C)C1 (stereo not drawn),3.76% [at 20.6 µM]
4,Oc1ccc2[nH]cc(CCCCN3CC=C(c4ccccc4)CC3)c2c1,1.63%
5,CN1C[C@@H](NS(=O)(=O)N(C)C)C[C@@H]2c3cccc4c3c(cn4C)C[C@H]21,3.52%
6,COP(=S)(OC)Oc1ccc(Sc2ccc(OP(=S)(OC)OC)cc2)cc1,2.2%
7,COC(=O)C1=CCCN(C)C1,-15.3%
8,CCN(CC)C(C)C(=O)c1ccccc1 (stereo not drawn),-2.01%
9,CCOC(=O)NC(O)C(Cl)(Cl)Cl (stereo not drawn),-4.35%
10,CC(C)(O)C(Cl)(Cl)Cl,6.67%
11,O=C(NC(=O)c1c(F)cccc1F)Nc1cc(Cl)c(OC(F)(F)C(F)C(F)(F)F)cc1Cl (stereo not drawn),-1.14%
12,COCC(=O)N(c1c(C)cccc1C)C(C)C(=O)OC (stereo not drawn),-16.8%
13,C[C@@H]1CC[C@H]2[C@@H](C)C(=O)O[C@@H]3O[C@@]4(C)CC[C@@H]1[C@]32OO4,1.29%
14,C=CCN1CC[C@]23CCCC[C@H]2[C@H]1Cc1ccc(O)cc13,21.5%
15,Clc1ccc(CO/N=C(\Cn2ccnc2)c2ccc(Cl)cc2Cl)c(Cl)c1,16.9%
16,COP(=O)(OC)OC=C(Cl)Cl,-27.7%
17,CN1CCc2cc(Cl)c(O)cc2[C@H]2c3ccccc3CC[C@@H]21,2.66%
18,C#C[C@]1(O)C=C[C@H]2[C@@H]3CCC4=CC(=O)CC[C@@H]4[C@H]3CC[C@@]21CC,15.8%
19,C[C@]12C=CC(=O)C=C1CC[C@@H]1[C@@H]2CC[C@@]2(C)[C@H]1CC[C@]2(C)O,8.1%

row,Compound,"activity change, negative = inhibition"
1,Clc1ccc(C(OCCN2CCCCC2)c2ccccc2)cc1 (stereo not drawn),4.62% [at 20.6 µM]
2,CCCC[N+]1(C)[C@@H]2CC(OC(=O)[C@H](CO)c3ccccc3)C[C@H]1[C@@H]1O[C@@H]12 (stereo partly drawn),8.74%
3,O=C(CCCN1CCC(n2c(=O)[nH]c3ccccc32)CC1)c1ccc(F)cc1,5.57% [at 20.6 µM]
4,Nc1ccc(N)cc1,7.2%
5,CCCC(C)C1(CC)C(=O)N=C(S)NC1=O (stereo not drawn),3.92%
6,COc1ccc(C(=O)N2CCCC2=O)cc1,-9.79%
7,COc1ccc(CN2CCNCC2)c(OC)c1OC,0% [at 20.6 µM]
8,N#Cc1nn(-c2c(Cl)cc(C(F)(F)F)cc2Cl)c(N)c1S(=O)C(F)(F)F (stereo not drawn),2.68%
9,ClC1=C(Cl)C2(Cl)C(CBr)CC1(Cl)C2(Cl)Cl (stereo not drawn),-1.56%
10,CN1C(=O)[C@@H](NC(=O)c2cc3ccccc3[nH]2)N=C(c2ccccc2)c2ccccc21,13.2%
11,OC(c1ccccc1)(c1ccccc1)C1CCNCC1,11.7% [at 20.6 µM]
12,CC(C)=C[C@@H]1[C@@H](C(=O)OCc2coc(Cc3ccccc3)c2)C1(C)C,13.8%
13,CCN(CC)CCOC(=O)C(C)(c1ccccc1)c1ccccc1,4.6%
14,Clc1ccc(CSC(Cn2ccnc2)c2ccc(Cl)cc2Cl)cc1 (stereo not drawn),-0.694% [at 20.6 µM]
15,Cc1ncc2n1-c1ccc(Cl)cc1C(c1ccccc1F)=NC2,-2.32%
16,CNC(=O)NC(O)C(Cl)(Cl)Cl (stereo not drawn),-24.1%
17,Cc1ccc(N=CN(C)C=Nc2ccc(C)cc2C)c(C)c1,0.583%
18,CCC(=O)O[C@H]1CC[C@H]2[C@@H]3CCC4=CC(=O)CC[C@]4(C)[C@H]3CC[C@]12C,2.77% [at 20.6 µM]
19,CC[n+]1c(-c2ccccc2)c2cc(N)ccc2c2ccc(N)cc21,-0.0725%

# Assay: P-glycoprotein substrates identified in KB-8-5-11 adenocarcinoma cell line, qHTS therapeutic library screen (AID 1346987); also: nearly all actives have a fitted effect of over 65% in size; also: potency is read from the fitted curve at half-maximal effect
# Conditions: KB-8-5-11 (P-gp overexpressing) viability, CellTiter-Glo, 72 h; series mostly up to 44.5 µM; activity change, negative = cytotoxicity: at the top concentration
# In short: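 Compounds are pinned in dose-response onto KB-8-5-11 cells (500 cells/well, colchicine-free medium) and left 72 h at 37 degree C. CellTiter-Glo luminescence then yields AC50 values.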
Compound,"activity change, negative = cytotoxicity",Potency
NC(=O)OCCCc1ccccc1,3.16%,
C[C@@H]1C[C@@H]([C@H](O)CC2CC(=O)NC(=O)C2)C(=O)[C@@H](C)C1,,2.31 µM (active) and 590 nM (active)
CCC1(c2cccc(O)c2)CCCCN(C)C1 (stereo not drawn),10.7% [at 17.3 µM],
Oc1ccc2[nH]cc(CCCCN3CC=C(c4ccccc4)CC3)c2c1,-25.9%,
COC(=O)C1=CCCN(C)C1,,inactive
CCN(CC)C(C)C(=O)c1ccccc1 (stereo not drawn),3.43%,
CCOC(=O)NC(O)C(Cl)(Cl)Cl (stereo not drawn),5.34%,
COCC(=O)N(c1c(C)cccc1C)C(C)C(=O)OC (stereo not drawn),1.29%,
COP(=O)(OC)OC=C(Cl)Cl,-4.76%,
CN1CCc2cc(Cl)c(O)cc2[C@H]2c3ccccc3CC[C@@H]21,-9.26%,
C#C[C@]1(O)C=C[C@H]2[C@@H]3CCC4=CC(=O)CC[C@@H]4[C@H]3CC[C@@]21CC,,6.51 µM (active)
CCCC[N+]1(C)[C@@H]2CC(OC(=O)[C@H](CO)c3ccccc3)C[C@H]1[C@@H]1O[C@@H]12 (stereo partly drawn),,inactive
Nc1ccc(N)cc1,-0.0273%,
COc1ccc(C(=O)N2CCCC2=O)cc1,-0.436%,
COc1ccc(CN2CCNCC2)c(OC)c1OC,-13.4% [at 17.3 µM],
N#Cc1nn(-c2c(Cl)cc(C(F)(F)F)cc2Cl)c(N)c1S(=O)C(F)(F)F (stereo not drawn),-12.3%,
ClC1=C(Cl)C2(Cl)C(CBr)CC1(Cl)C2(Cl)Cl (stereo not drawn),3.51%,
OC(c1ccccc1)(c1ccccc1)C1CCNCC1,1.51% [at 17.3 µM],
CC(C)=C[C@@H]1[C@@H](C(=O)OCc2coc(Cc3ccccc3)c2)C1(C)C,-19.9%,
CNC(=O)NC(O)C(Cl)(Cl)Cl (stereo not drawn),11.5%,
Cc1ccc(N=CN(C)C=Nc2ccc(C)cc2C)c(C)c1,9.13%,
CCC(=O)O[C@H]1CC[C@H]2[C@@H]3CCC4=CC(=O)CC[C@]4(C)[C@H]3CC[C@]12C,,2.78 µM (active)
CC[n+]1c(-c2ccccc2)c2cc(N)ccc2c2ccc(N)cc21,,inactive
